Assay [1] has as its target Tumor susceptibility gene 101 protein (Homo sapiens) (UniProt Q99816). In words: qHTS Assay for Iinhibitors of HIV-1 Budding by Blocking the Interaction of PTAP/TSG101: Hit Validation (AID 651600). Also: nearly all actives have a fitted effect of over 70% in size. Also: potency is read from the fitted curve at half-maximal effect. As to activity change, negative = inhibition: % is scaled to controls: 0 for no effect and ±100 for the full control effect. Put shortly: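 Displacement of a FITC-labeled PTAP-motif peptide (50 nM) from the Tsg101 binding domain (10 uM) was monitored by fluorescence polarization after a 20 min room-temperature incubation.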

Assay [2] concerns the target Rap guanine nucleotide exchange factor 3 (Homo sapiens) (UniProt O95398). In words: Confirmatory qHTS for antagonist of cAMP-regulated guanine nucleotide exchange factor 3 (EPAC1) (AID 1645880). Also: nearly all actives have a fitted effect of over 55% in size. Also: potency is read from the fitted curve at half-maximal effect. Put shortly:
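Nucleotide exchange uses 100 nM EPAC1, 250 nM RAP1B-BODIPY-GDP and 50 uM GDP, with compounds in a concentration-titration series. After 5 min at room temperature, fluorescence (480 nm ex/540 nm em) is read every 5 min for 30 min. Data are normalized to control ATA and DMSO.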

Assay [3] has as its target Rap guanine nucleotide exchange factor 4 (Homo sapiens) (UniProt Q8WZA2). Kind of assay: Confirmatory qHTS for agonist of cAMP-regulated guanine nucleotide exchange factor 4 (EPAC2) (AID 1645884).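 Also: nucleotide exchange releases bodipy-GDP from Rap1 and this lowers its fluorescence; nearly all actives have a fitted effect of over 65% in size.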 Also: potency is read from the fitted curve at half-maximal effect. As to activation: % is scaled to controls: 0 for no effect and ±100 for the full control effect.
For assay [4] the target is unchanged. Kind of assay: Confirmatory qHTS for antagonist of cAMP-regulated guanine nucleotide exchange factor 4 (EPAC2) (AID 1645885). Also: nearly all actives have a fitted effect of over 25% in size. As to activity change, negative = inhibition: % is scaled to controls: 0 for no effect and ±100 for the full control effect.
The target of assay [5] is Rap guanine nucleotide exchange factor 3 (Homo sapiens) (UniProt O95398). In words: Counterscreen qHTS for antagonist of cAMP-regulated guanine nucleotide exchange factor 3 (EPAC1) (AID 1645888).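 Also: fluorescence loss as bound BODIPY-GDP is released from Rap1B; % of control where 0% means no effect.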 Put shortly:
(§1)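 Measured: fluorescence of BODIPY-GDP bound to Rap1B, which falls as exchange proceeds. Conditions include 50 uM competing GDP, 5 and 30 min reads, and a later cAMP challenge for antagonist detection.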

The target is the same in assay [6]. In words: Counterscreen qHTS for agonist of cAMP-regulated guanine nucleotide exchange factor 3 (EPAC1) (AID 1645889). Also: nearly all actives have a fitted effect of over 40% in size. Also: potency is read from the fitted curve at half-maximal effect. As to activation: % of control where 0% means no effect. Summed up: as §1
Assay [7] deals with Cytochrome P450 3A4 (Homo sapiens) (UniProt P08684). Kind of assay: qHTS Assay for Inhibitors and Substrates of Cytochrome P450 3A4 (AID 884). Also: potency is read from the fitted curve at half-maximal effect; nearly all actives have a fitted effect of over 50% in size. Put shortly:
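20 nM human CYP3A4 with 25 uM Luciferin-PPXE (at KM) in 200 mM KPO4, preincubated 10 min with compound; NADPH regeneration started a 60 min RT reaction. Luciferin detected by luminescence, normalized to 57 uM ketoconazole as full inhibition.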

Assay [8] has the same target. In words: qHTS Assay for Activators of Cytochrome P450 3A4 (AID 885). Also: nearly all actives have a fitted effect of over 65% in size. Put shortly: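 Human CYP3A4 (20 nM) with Luciferin-PPXE at 25 uM (its KM) in 200 mM KPO4; 10 min compound preincubation, then NADPH regeneration and 60 min reaction at RT. Luciferin read by luminescence; normalized to 57 uM ketoconazole full inhibition.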
Assay [9] is described as follows: Confirmation and Secondary Assay for Modulators of Hemoglobin Beta Chain Splicing at IVS2 654 locus (AID 910).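 Also: per-well total GFP intensity by laser scanning cytometry after 2-day treatment.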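 Also: potency is read from the fitted curve at half-maximal effect; potency of activators that raise GFP signal by restoring correct splicing.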 Summed up: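 HeLa cells stably carrying EGFP interrupted by mutant beta-globin IVS2-654 intron (CMV-driven) were treated with compound for 2 days at 37C; corrected splicing was scored as total peak GFP intensity per well (488 nm excitation, 500-520 nm emission).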

Assay [10] in a line: Confirmation and Secondary Assay for Modulators of Hemoglobin Beta Chain Splicing at IVS2 705 locus (AID 930).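 Also: HeLa cells stably expressing the EGFP-705 splicing reporter; GFP fluorescence per well restored by corrected splicing of the IVS2-705 intron in EGFP; series mostly up to about 46 µM; % of control where 0% means no effect.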 Summed up:
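First, HeLa EGFP-705 cells are seeded at 500/well in Optimem with 2% FCS and left overnight. Next, compound or DMSO is added for 2 days. Finally wells are laser-scanned and total peak GFP intensity scored.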

Assay [11] has as its target Rap guanine nucleotide exchange factor 3 (Homo sapiens) (UniProt O95398). In words: Confirmatory qHTS for agonist of cAMP-regulated guanine nucleotide exchange factor 3 (EPAC1) (AID 1645881). Also: nearly all actives have a fitted effect of over 75% in size. Also: potency is read from the fitted curve at half-maximal effect.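 As to activation: EPAC1 catalysed release of BODIPY-GDP from Rap1B seen as fluorescence loss; 100% = effect of cAMP agonist control.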
The target of assay [12] is Ubiquitin carboxyl-terminal hydrolase 1 (Homo sapiens) (UniProt O94782). In words: Inhibitors of USP1/UAF1: Pilot qHTS (AID 504865). Also: potency is read from the fitted curve at half-maximal effect; nearly all actives have a fitted effect of over 35% in size. Put shortly:
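Kinetic fluorescence assay: 1nM USP1/UAF1, 15 min compound preincubation, then 150nM Ub-Rho; 480/540 nm.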

A number with no mark means an inactive call. Inconclusive results are not listed. The source made the active and inactive calls. Calls follow the shape of the dose curve; as a rule, active = well fitted curve in the direction sought with a large enough effect; inconclusive = small, poorly fitted or top-dose-only effect, or another doubt; inactive = no such curve, though single readings can be large; an effect the other way counts as inactive or inconclusive.

Chain of Cytochrome P450 3A4 (Homo sapiens) (P08684 whole entry, looked up): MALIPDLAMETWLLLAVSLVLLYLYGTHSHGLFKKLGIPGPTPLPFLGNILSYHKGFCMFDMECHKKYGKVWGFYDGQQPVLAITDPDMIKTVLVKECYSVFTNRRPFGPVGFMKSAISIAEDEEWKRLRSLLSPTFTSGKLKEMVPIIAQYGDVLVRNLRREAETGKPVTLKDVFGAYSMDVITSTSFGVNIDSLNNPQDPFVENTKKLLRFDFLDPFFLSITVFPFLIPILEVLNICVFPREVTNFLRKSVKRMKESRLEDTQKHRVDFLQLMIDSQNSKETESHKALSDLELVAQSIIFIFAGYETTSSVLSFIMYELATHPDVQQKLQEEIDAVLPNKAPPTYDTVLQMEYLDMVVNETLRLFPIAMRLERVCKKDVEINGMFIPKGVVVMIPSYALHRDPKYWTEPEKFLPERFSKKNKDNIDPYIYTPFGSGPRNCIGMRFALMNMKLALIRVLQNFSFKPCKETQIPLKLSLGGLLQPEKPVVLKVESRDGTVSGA
Chain of Rap guanine nucleotide exchange factor 3 (Homo sapiens) (O95398 whole entry, looked up): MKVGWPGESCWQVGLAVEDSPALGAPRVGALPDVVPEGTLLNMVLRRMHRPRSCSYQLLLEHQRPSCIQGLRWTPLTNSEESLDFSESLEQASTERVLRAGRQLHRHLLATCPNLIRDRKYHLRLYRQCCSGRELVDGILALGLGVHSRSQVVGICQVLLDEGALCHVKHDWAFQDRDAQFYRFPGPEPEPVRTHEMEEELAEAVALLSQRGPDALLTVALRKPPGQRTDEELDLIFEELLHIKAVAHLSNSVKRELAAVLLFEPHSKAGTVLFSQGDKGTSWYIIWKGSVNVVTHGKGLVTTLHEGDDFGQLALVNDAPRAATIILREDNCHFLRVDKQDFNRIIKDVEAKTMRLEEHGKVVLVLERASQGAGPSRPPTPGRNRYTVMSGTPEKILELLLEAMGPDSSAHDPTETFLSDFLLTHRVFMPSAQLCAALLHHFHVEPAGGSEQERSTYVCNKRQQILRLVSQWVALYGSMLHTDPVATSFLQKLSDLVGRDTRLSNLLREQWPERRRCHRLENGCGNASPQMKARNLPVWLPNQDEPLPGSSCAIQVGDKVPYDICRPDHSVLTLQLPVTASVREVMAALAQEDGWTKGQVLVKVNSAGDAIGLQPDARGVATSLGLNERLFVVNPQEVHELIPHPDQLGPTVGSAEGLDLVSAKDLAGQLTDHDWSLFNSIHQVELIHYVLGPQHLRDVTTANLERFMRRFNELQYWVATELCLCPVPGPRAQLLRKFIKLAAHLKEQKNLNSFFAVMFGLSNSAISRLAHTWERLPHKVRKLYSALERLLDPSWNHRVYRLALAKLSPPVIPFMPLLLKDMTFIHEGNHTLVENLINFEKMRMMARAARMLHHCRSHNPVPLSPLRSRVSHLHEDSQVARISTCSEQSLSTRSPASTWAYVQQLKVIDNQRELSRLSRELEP
Chain of Rap guanine nucleotide exchange factor 4 (Homo sapiens) (Q8WZA2 whole entry, looked up): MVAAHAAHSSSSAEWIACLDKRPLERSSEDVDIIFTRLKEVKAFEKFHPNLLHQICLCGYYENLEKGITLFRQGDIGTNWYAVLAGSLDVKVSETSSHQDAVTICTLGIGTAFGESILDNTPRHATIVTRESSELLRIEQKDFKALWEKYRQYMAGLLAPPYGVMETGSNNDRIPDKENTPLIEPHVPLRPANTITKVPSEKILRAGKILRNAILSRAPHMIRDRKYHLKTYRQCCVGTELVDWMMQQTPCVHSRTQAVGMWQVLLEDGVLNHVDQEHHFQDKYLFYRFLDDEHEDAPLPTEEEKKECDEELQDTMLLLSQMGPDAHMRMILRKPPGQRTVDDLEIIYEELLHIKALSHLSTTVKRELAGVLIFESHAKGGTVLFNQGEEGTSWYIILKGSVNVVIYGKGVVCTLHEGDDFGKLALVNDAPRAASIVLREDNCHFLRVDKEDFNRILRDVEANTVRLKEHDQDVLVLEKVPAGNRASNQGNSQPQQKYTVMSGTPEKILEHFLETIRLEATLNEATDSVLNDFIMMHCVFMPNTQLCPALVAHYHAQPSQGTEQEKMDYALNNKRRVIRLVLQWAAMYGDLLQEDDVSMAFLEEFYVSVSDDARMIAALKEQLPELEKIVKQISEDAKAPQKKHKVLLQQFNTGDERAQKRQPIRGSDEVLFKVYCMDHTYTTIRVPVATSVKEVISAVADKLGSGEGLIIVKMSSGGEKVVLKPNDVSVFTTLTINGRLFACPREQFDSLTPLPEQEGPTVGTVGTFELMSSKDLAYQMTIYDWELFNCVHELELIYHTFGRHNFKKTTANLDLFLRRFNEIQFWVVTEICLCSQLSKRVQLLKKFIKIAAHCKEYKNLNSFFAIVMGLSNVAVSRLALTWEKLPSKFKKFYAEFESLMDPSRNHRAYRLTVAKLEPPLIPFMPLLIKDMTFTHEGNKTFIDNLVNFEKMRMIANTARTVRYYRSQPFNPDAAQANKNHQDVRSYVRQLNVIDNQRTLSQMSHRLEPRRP
Chain of Tumor susceptibility gene 101 protein (Homo sapiens) (Q99816 whole entry, looked up, the tested form may be a part): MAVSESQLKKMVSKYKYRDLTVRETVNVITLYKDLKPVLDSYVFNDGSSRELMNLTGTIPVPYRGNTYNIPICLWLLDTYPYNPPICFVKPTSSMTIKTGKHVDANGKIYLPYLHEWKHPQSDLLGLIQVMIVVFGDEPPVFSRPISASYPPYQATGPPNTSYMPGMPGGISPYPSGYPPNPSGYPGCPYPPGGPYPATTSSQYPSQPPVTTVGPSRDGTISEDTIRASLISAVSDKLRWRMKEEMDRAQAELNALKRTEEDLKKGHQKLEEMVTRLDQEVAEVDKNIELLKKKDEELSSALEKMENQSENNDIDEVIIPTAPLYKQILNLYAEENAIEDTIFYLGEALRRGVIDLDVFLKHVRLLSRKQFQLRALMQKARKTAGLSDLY
Chain of Ubiquitin carboxyl-terminal hydrolase 1 (Homo sapiens) (O94782 whole entry, looked up): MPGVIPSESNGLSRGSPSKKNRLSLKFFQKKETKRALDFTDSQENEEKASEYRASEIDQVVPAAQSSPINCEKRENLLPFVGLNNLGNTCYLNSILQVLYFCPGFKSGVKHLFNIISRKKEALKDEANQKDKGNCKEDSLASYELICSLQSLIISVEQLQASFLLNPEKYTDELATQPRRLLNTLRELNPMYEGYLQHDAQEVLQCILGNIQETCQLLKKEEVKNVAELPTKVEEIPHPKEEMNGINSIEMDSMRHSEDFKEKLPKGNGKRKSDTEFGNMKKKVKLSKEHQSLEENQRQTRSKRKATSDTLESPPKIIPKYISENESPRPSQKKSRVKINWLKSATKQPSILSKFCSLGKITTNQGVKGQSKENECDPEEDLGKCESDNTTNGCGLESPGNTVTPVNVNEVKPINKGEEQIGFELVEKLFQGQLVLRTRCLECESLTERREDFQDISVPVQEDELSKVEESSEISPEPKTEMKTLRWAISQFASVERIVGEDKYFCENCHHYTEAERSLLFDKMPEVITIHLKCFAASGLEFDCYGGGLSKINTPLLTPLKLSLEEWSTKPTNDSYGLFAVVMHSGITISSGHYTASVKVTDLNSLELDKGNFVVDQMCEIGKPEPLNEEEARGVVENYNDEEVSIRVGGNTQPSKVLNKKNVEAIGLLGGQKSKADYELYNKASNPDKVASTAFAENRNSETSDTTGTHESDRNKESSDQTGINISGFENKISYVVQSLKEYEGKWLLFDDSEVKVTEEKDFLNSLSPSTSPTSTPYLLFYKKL

Consider `CN1/C(=C\C=C2C(=O)NC(=S)NC2=O)C(C)(C)c2ccccc21`, for which the Potency result in assay [1], in assay [2] and in assay [4] was “inactive” throughout. Also, the Potency in [3] is 100 µM (active). Moreover, the call in assay [5] was inactive.
As for `O=[N+]([O-])c1ccc(N2CCCCCC2)c2nonc12`, the Potency entry in [2] and in assay [4] was “inactive” in each case. Besides, the Potency in [3] was 100 µM (active); in assay [6], 25.1 µM (active). For the same compound, the outcome in [5] was inactive.
Take `CCN(CC)c1ccc(N=Cc2c(O)n(CCc3ccc(OC)c(OC)c3)c(=O)[nH]c2=O)cc1`: the Potency entry in [2] is “inactive”. Moreover, the activity change, negative = inhibition in assay [4] was -5.1% [at 12.7 µM]; in [5], -17.1% [at 30.8 µM].
As to `CCCCCC1C(=O)O[C@H](C)[C@@H](NC(=O)c2cccc(NC=O)c2O)C(=O)OC(C)C1OC(=O)CC(C)C` (some centres undefined), in assay [7], the Potency is 7.94 µM (active). Besides, the Potency entry in assay [8], in assay [9], in [10], in assay [2], in [11] and in assay [3] was “inactive” in each case.
Regarding `CC[C@@]1(O)CC(O)c2c(cc3c(c2O)C(=O)c2c(O)ccc(O)c2C3=O)C1C(=O)OC` (some centres undefined), the Potency in [7] was 7.94 µM (active); in assay [9], 12.6 µM (active); in [12], 22.4 µM (active). The Potency entry in assay [8], in assay [2], in assay [11], in assay [3] and in assay [4] was “inactive” each time.
For `COC1C(C)OC(OC2CC(C)(O)Cc3cc4c(c(O)c32)C(=O)c2c(O)cc3c(c2C4=O)OC2OC3(C)C(O)C(N(C)C)C2O)C(OC)C1(C)OC` (centres undefined), the Potency entry in [2] is “inactive”. The activation in assay [3] is 18.7% [at 17.1 µM, percent relative to cAMP agonist control]. For the same compound, the activity change, negative = inhibition in [4] is 15.2% [at 12.7 µM]; in assay [5] it was 87.2% [at 30.8 µM].
Turning to `COC(=O)C1C2c3ccccc3C(c3ccccc32)C1(C)C(=O)OC` (centres undefined), the Potency result in [2] and in [11] was “inactive” in each case. For the same compound, the activation in [3] was 9.42% [at 17.1 µM, percent relative to cAMP agonist control]. In addition, in assay [5], the activity change, negative = inhibition was 4.93% [at 30.8 µM].
As to `O=c1oc2ccccc2c(O)c1C(c1ccc([N+](=O)[O-])cc1)c1c(O)c2ccccc2oc1=O`, the Potency in assay [2] is 15.8 µM (active). Besides, in assay [11], the Potency result was “inactive”. Besides, the activation in assay [3] is 0% [at 17.1 µM, percent relative to cAMP agonist control]. In addition, the activity change, negative = inhibition in [5] was -13.4% [at 30.8 µM].
With `O=c1[nH]c(=S)n(-c2ccccc2F)c(O)c1C=Nc1ccc(N2CCOCC2)cc1`, the Potency entry in assay [2] is “inactive”. The activation in assay [3] is 4.59% [at 17.1 µM, percent relative to cAMP agonist control]; in [6], 32% [at 30.8 µM]. Also, the activity change, negative = inhibition is -15.3% [at 12.7 µM] in assay [4] and -4.47% [at 30.8 µM] in assay [5].
Turning to `Cc1cc(C=C(C#N)C#N)ccc1N1CCCC1`, the Potency entry in [2] was “inactive”. Further, the Potency in assay [11] is 100 µM (active); in [3], 112 µM (active); in assay [6] it was 28.2 µM (active). In addition, the result in assay [5] was inactive.
For the compound `O=[N+]([O-])c1ccc(N2CCOCC2)c2c1no[n+]2[O-]`, in assay [2], the Potency was 47.8 µM (active). Further, the Potency result in assay [11], in assay [3] and in assay [6] was “inactive” throughout.
As for `Cc1ccc(N)c(C(=O)c2ccc(Br)cc2)c1`, the Potency result in [2], in assay [11] and in assay [4] was “inactive” in each case. Also, the outcome in assay [5] was inactive.
On to `CC(C)C/C(=N/O)c1cn(C)c2ccccc12`, for which the Potency result in assay [2], in assay [11], in [3] and in assay [6] was “inactive” throughout. Also, the compound was classed as inactive in [5].
As for `Cc1cccc(N2C(=O)NC(=O)/C(=C\c3cc(C)n(-c4sc5c(c4C#N)CCCC5)c3C)C2=O)c1C`, the Potency in assay [2] was 30.1 µM (active). Also, the Potency result in [11] and in assay [3] was “inactive” throughout. Moreover, the outcome in [5] was inactive.
Consider `Nc1ccc2ccc3cccc[n+]3c2c1`, for which the Potency in assay [1] was 4.11 µM (active); in [3] it was 100 µM (active); in [6] it was 39.8 µM (active). In addition, the Potency entry in assay [2] and in assay [4] was “inactive” in each case.
Turning to `COc1ccccc1-n1c(-c2cccs2)nc2ccccc2c1=O`, the Potency entry in assay [2], in [11] and in assay [4] was “inactive” each time. Moreover, in assay [5], the call was inactive.
In the case of `O=c1[nH]c(=S)n(-c2ccc(Cl)cc2)c(O)c1C=Nc1ccc(N2CCOCC2)cc1`, the Potency entry in assay [2], in [3], in [4] and in assay [6] was “inactive” in each case. Besides, the outcome in assay [5] was inactive.
`O=c1[nH]c(=O)n(-c2cccc(F)c2)c(O)c1/C=C1\C=Nc2ccccc21`: the Potency entry in [2], in assay [3], in assay [4] and in [6] was “inactive” in each case. In assay [5], the result was inactive.
As for `Cc1cc(=O)oc2cc(OCC(=O)N3CCC(C(=O)O)(c4ccccc4)CC3)ccc12`, the Potency in assay [2] was 75.7 µM (active). For the same compound, the Potency result in assay [11] and in [3] was “inactive” in each case. Moreover, in [5], the compound was called inactive.
As to `N/C(=N\N=C/c1ccc(-c2ccc(O)c(C(=O)O)c2)o1)N[N+](=O)[O-]`, in assay [2], the Potency is 4.78 µM (active). Besides, the Potency entry in [11] and in assay [3] was “inactive” throughout. In [5], the result was inactive.

The values are drawn from PubChem BioAssay (NCATS).
